# Compound activity as filed in PubChem BioAssay.
# Hits are enriched below; roughly 19% of the tested compounds scored in any of these assays.
# TDP1 cell CPT: qHTS for Inhibitors of human tyrosyl-DNA phosphodiesterase 1 (TDP1): qHTS in cells in presence of CPT; chicken DT40 Tdp1-/-;hTDP1 cells + 20 nM CPT, ATP luminescence, 48 h; Potency, µM (top dose mostly 46.2 µM), inactives show at the highest dose activity change, negative = growth inhibition, most hits filed as inhibitors; 420,000 compounds, 12% hits; further: nearly all actives have a fitted effect of over 55% in size
#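 Cell growth measured by CellTiter-Glo luminescence after a minimum 48 h, 37 C compound exposure with 20 nM CPT in Tdp1-knockout DT40 cells stably expressing hTDP1, seeded 400/well; qHTS titration format.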
# DT40 TDP1 no CPT: qHTS for Inhibitors of human tyrosyl-DNA phosphodiesterase 1 (TDP1): qHTS in cells in absence of CPT; DT40 Tdp1-/- hTDP1 cells, no CPT, ATP luminescence, 48 h; Potency, µM (series often up to 46.2 µM), for inactives: top-dose activity change, negative = growth inhibition, actives largely listed as inhibitors; 420,000 compounds, 15% hits; AID 686978, 2013; further: nearly all actives have a fitted effect of over 55% in size
#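 Chicken DT40 Tdp1-/- cells stably complemented with human TDP1 were seeded at 400 cells/well with DMSO in place of 20 nM camptothecin. After compound pinning, cells grew at least 48 hr at 37 °C; viability read by CellTiter-Glo luminescence.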
# HT1080 IDH1KD tx: qHTS for induction of synthetic lethality in tumor cells producing 2HG: qHTS for the HT-1080-IDH1KD cell line; HT-1080 IDH1 knockdown viability, ATP luminescence, 48 h; Potency, µM (series often up to 46.1 µM), inactives show at the top dose activity, negative = toxicity, usual class: cytotoxic; 360,000 compounds, 2% hits; AID 686971, 2013;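 further: 0% = DMSO wells and -100% = cell-free medium wells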
#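 Using the IDH1-knockdown HT-1080 line run in the same batch and compound series as the NT line, viability after 48 h at 37 °C was determined by CellTiter-Glo luminescence and expressed as % activity.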
# HT1080-NT tox: qHTS for induction of synthetic lethality in tumor cells producing 2HG: qHTS for the HT-1080-NT fibrosarcoma cell line. HT-1080-NT fibrosarcoma viability, CellTiter-Glo ATP luminescence, 48 h. Potency, µM (top dose mostly 46.1 µM), for the others: top-dose activity, negative = less viability, actives largely listed as cytotoxic. 360,000 compounds, 1.6% hits. AID 686970, 2013;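 further: NT is the 2HG producing partner of a matched IDH1 knockdown line; 0% = DMSO-treated cells and -100% = media-only wells without cells; nearly all actives have a fitted effect of over 55% in size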
#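 Fibrosarcoma NT cells, 750 per well in 5% FBS RPMI, were exposed to compound for 48 hours. Viability: CellTiter-Glo luminescence.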
# KB-3-1 tox: qHTS assay for MDR1-selective chemotherapeutics: Primary screen using the parental adenocarcinoma cell KB-3-1; KB-3-1 viability, CellTiter-Glo ATP luminescence, 72 h; 400,000 compounds, 1.4% hits; Potency, µM (titrated, usually from 46.1 µM), hits mostly cytotoxic; further: nearly all actives have a fitted effect of over 60% in size
#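 Screening of KB-3-1 cells (DMEM, 10% FBS, phenol-red free) ran from lowest to highest compound concentration; after 72 h at 37 °C viability was read luminescently and curves fitted.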
# KB-V1 MDR tox: qHTS assay for MDR1-selective chemotherapeutics: Primary screen using the drug-selected MDR subline cells KB-V1. KB-V1 MDR cells viability, CellTiter-Glo, 72 h. Potency, µM (titrated, usually from 46.1 µM), actives largely listed as cytotoxic. 400,000 compounds, 3.4% hits; further: nearly all actives have a fitted effect of over 60% in size
#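 KB-V1 MDR subline cells in DMEM (phenol-red free, 10% FBS) exposed to compounds in qHTS concentration series for 72 h at 37 degrees C. Viability read by CellTiter-Glo luminescence; concentration-effect curves fitted after normalization and correction.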
# Numbers without * were called inactive; i = inactive; ? = inconclusive; . = no result shown; [ ] = remark or other dose. The call rests on the fitted dose curve; in most records, active means well fitted curve in the direction sought with a large enough effect; inconclusive means small, poorly fitted or top-dose-only effect, or another doubt; inactive means no such curve, though single readings can be large; an effect the other way counts as inactive or inconclusive. Unless noted, on the % scale 0 is the no-effect control and ±100 the full control effect; potency means the concentration at half of the fitted maximal effect.
SMILES,TDP1 cell CPT,DT40 TDP1 no CPT,HT1080 IDH1KD tx,HT1080-NT tox,KB-3-1 tox,KB-V1 MDR tox
O=C(CSCc1ccccc1Br)N/N=C/c1ccccc1C(=O)O,7%,2%,13%,-5%,i,i
CN1C(=O)/C(=C2\SC(N)=NC2=O)c2ccccc21,18µM*,26µM*,-1%,-1%,i,i
Cc1ccccc1C(=O)N1CCN(c2ccc(NC(=O)c3ccc4c(c3)OCO4)cc2)CC1,13µM*,13µM*,?,?,?,?
CC(C)[C@H](N)C(=O)N[C@H]1CCC2C3CC=C4C[C@@H](O)CC[C@]4(C)C3CC[C@@]21C (some centres not stated),?,?,?,18µM*,i,i
CCN1CCN(Cc2ccc(NC(=O)c3cc(NC(=O)c4cnnc5ccccc45)cc(OC)c3)cc2C(F)(F)F)CC1,8.2µM*,6.5µM*,?,?,?,i
Cc1ccc(/C=N/NC(=O)c2ccccn2)s1,?,?,-2%,-14%,i,i
CCN(CC)c1c([N+](=O)[O-])c(=O)n(CC)c2ccccc12,?,21µM*,-2%,1%,i,i
Oc1cccc(-c2nc3c4c(ncn3n2)-c2ccccc2CC42CCCC2)c1,18µM*,18µM*,11µM*,?,i,7.3µM*
Cc1ccccc1OCc1ccc(-c2nc(C#N)c(NCc3cccnc3)o2)o1,15µM*,21µM*,.,.,?,?
COc1ccccc1OCC(=O)Nc1ccc(S(=O)(=O)N2CCN(C)CC2)cc1,-2%,?,-6%,-13%,i,i
O=S1(=O)CC(N2CCN(CCO)CC2)CN1Cc1cn(Cc2ccc(C(F)(F)F)cc2)nn1 (configuration not stated),-28%,-20%,20%,15%,i,i
COc1ccc(OC)c(-c2csc(NC(=O)C3=COCCO3)n2)c1,16µM*,18µM*,-2%,0%,i,i
O=C(c1cccs1)N1CCCc2cc(NS(=O)(=O)c3ccc(Cl)cc3)ccc21,?,?,.,.,i,i
CCCCN1C(=O)C(=O)N(CC(=O)Nc2ccc(OC(F)(F)F)cc2)C1=O,?,-19%,0%,5%,i,?
O=C1OCC2=C1C(c1ccc3c(c1)OCO3)Sc1ccccc1N2 (configuration not stated),13µM*,21µM*,-23%,-3%,i,i
Cn1cc(C(=O)c2ccc(Cl)cc2Cl)cc1C(=O)N/N=C(\N)COc1ccc(F)cc1,?,16µM*,?,-30%,?,?
COc1nc(SCC(=O)Nc2ccccc2Cl)nc(N(C)C)n1,?,-20%,-14%,-2%,i,i
O=C(Nc1ccccc1F)c1coc(=O)c(Br)c1,0.52µM*,1.6µM*,7%,2%,i,i
O=c1[nH]c(SCc2ccccc2)nc2ccsc12,-4%,-27%,-28%,-22%,i,i
COCC(=O)Nc1cc(C(=O)NC2Cc3ccccc3C2)cc2nc(-c3cccnc3)n(C)c12,-10%[9.04 µM],-13%,.,.,.,.
